# In PubChem BioAssay AID1159580 (chemical genetic matrix, 2015):
# Hit rate of the full screen: of about 5,500 compounds, about 2,000 (36%) were called active. Roughly 18% stayed inconclusive and do not appear here. The list shows a part of the results. Unmarked numbers belong to inactive results. Cut-off read from the data, not from the text of the source: active = normalized growth mostly below about 0.91 (no sharp cut-off); inconclusive = no clear call, values can overlap the other calls; inactive = mostly above about 0.92.
# Experiment: chemical genetic growth profiling, strain panel (AID 1159580);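 note: tested at 20 µM; growth read once vehicle control cultures reached saturation at 30 °C; 1 = growth at the plate median or of vehicle wells; lower values mean less growth of the strain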
# Conditions: S. cerevisiae deletion strains, growth OD
compound,measurement,setting,value
CC(=O)O.CC(=O)O.[Cd],normalized growth,"locus YAL013W, strain DEP1, active compounds read low",0.225 (active)
same,normalized growth,"locus YAL021C, strain ccr4, active compounds read low",0.629 (active)
same,normalized growth,"locus YAL026C, strain drs2, active compounds read low",0.436 (active)
same,normalized growth,"locus YAL030W, strain snc1, active compounds read low",0.77 (active)
same,normalized growth,"locus YBL061C, strain skt5, active compounds read low",0.771 (active)
same,normalized growth,"locus YBR009C, strain hhf1, active compounds read low",0.606 (active)
same,normalized growth,"locus YBR021W, strain FUR4, active compounds read low",0.106 (active)
same,normalized growth,"locus YBR023C, strain chs3, active compounds read low",0.743 (active)
same,normalized growth,"locus YBR171W, strain sec66, active compounds read low",0.786 (active)
same,normalized growth,"locus YBR229C, strain ROT2, active compounds read low",0.747 (active)
same,normalized growth,"locus YBR231C, strain swc5, active compounds read low",0.666 (active)
same,normalized growth,"locus YBR279W, strain paf1, active compounds read low",0.635 (active)
same,normalized growth,"locus YCL011C, strain gbp2, active compounds read low",0.632 (active)
same,normalized growth,"locus YCL016C, strain dcc1, active compounds read low",0.754 (active)
same,normalized growth,"locus YCL029C, strain bik1, active compounds read low",0.313 (active)
same,normalized growth,"locus YCL061C, strain MRC1, active compounds read low",0.783 (active)
same,normalized growth,"locus YCL069W, strain vba3, active compounds read low",0.762 (active)
same,normalized growth,"locus YCR088W, strain abp1, active compounds read low",0.654 (active)
same,normalized growth,"locus YDL005C, strain med2, active compounds read low",0.513 (active)
same,normalized growth,"locus YDL035C, strain GPR1, active compounds read low",0.243 (active)
same,normalized growth,"locus YDL040C, strain nat1, active compounds read low",0.589 (active)
same,normalized growth,"locus YDL074C, strain BRE1, active compounds read low",0.25 (active)
same,normalized growth,"locus YDL101C, strain DUN1, active compounds read low",0.177 (active)
same,normalized growth,"locus YDL134C, strain PPH21, active compounds read low",0.467 (active)
same,normalized growth,"locus YDL185W, strain tfp1, active compounds read low",0.482 (active)
same,normalized growth,"locus YDL192W, strain arf1, active compounds read low",0.144 (active)
same,normalized growth,"locus YDR001C, strain nth1, active compounds read low",0.845 (active)
same,normalized growth,"locus YDR069C, strain doa4, active compounds read low",0.107 (active)
same,normalized growth,"locus YDR101C, strain arx1, active compounds read low",0.319 (active)
same,normalized growth,"locus YDR137W, strain rgp1, active compounds read low",0.375 (active)
same,normalized growth,"locus YDR150W, strain NUM1, active compounds read low",0.175 (active)
same,normalized growth,"locus YDR159W, strain sac3, active compounds read low",0.828 (active)
same,normalized growth,"locus YDR162C, strain NBP2, active compounds read low",0.111 (active)
same,normalized growth,"locus YDR195W, strain ref2",0.512 (active)
same,normalized growth,"locus YDR297W, strain sur2, active compounds read low",0.727 (active)
same,normalized growth,"locus YDR318W, strain mcm21, active compounds read low",0.264 (active)
same,normalized growth,"locus YDR334W, strain swr1, active compounds read low",0.532 (active)
same,normalized growth,"locus YDR335W, strain msn5, active compounds read low",0.782 (active)
same,normalized growth,"locus YDR388W, active compounds read low",0.0738 (active)
same,normalized growth,"locus YDR392W, strain spt3, active compounds read low",0.299 (active)
same,normalized growth,"locus YDR502C, strain sam2, active compounds read low",0.464 (active)
same,normalized growth,"locus YEL003W, strain gim4, active compounds read low",0.681 (active)
same,normalized growth,"locus YEL037C, strain rad23, active compounds read low",0.786 (active)
same,normalized growth,"locus YEL061C, strain CIN8 (second series), active compounds read low",0.866 (active)
same,normalized growth,"locus YEL061C, strain CIN8, active compounds read low",0.342 (active)
same,normalized growth,"locus YER015W, strain faa2, active compounds read low",0.632 (active)
same,normalized growth,"locus YER016W, strain bim1, active compounds read low",0.702 (active)
same,normalized growth,"locus YER110C, active compounds read low",0.499 (active)
same,normalized growth,"locus YER111C, strain swi4, active compounds read low",0.872 (active)
same,normalized growth,"locus YER155C, strain BEM2 (second series), active compounds read low",0.446 (active)
same,normalized growth,"locus YER155C, strain BEM2, active compounds read low",0.519 (active)
same,normalized growth,"locus YER167W, strain BCK2, active compounds read low",0.269 (active)
same,normalized growth,"locus YFR010W, strain ubp6, active compounds read low",0.356 (active)
same,normalized growth,"locus YGL078C, strain dbp3, active compounds read low",0.466 (active)
same,normalized growth,"locus YGL086W, strain mad1, active compounds read low",0.256 (active)
same,normalized growth,"locus YGL167C, strain pmr1, active compounds read low",0.493 (active)
same,normalized growth,"locus YGL173C, strain kem1, active compounds read low",0.68 (active)
same,normalized growth,"locus YGL227W, strain vid30, active compounds read low",0.901 (active)
same,normalized growth,"locus YGL240W, strain doc1, active compounds read low",0.711 (active)
same,normalized growth,"locus YGL248W, strain PDE1, active compounds read low",0.356 (active)
same,normalized growth,"locus YGL253W, strain hxk2, active compounds read low",0.825 (active)
same,normalized growth,"locus YGR078C, strain PAC10, active compounds read low",0.721 (active)
same,normalized growth,"locus YGR135W, strain pre9, active compounds read low",0.565 (active)
same,normalized growth,"locus YGR229C, strain SMI1, active compounds read low",0.11 (active)
same,normalized growth,"locus YGR252W, strain gcn5, active compounds read low",0.253 (active)
same,normalized growth,"locus YHR013C, strain ard1, active compounds read low",0.303 (active)
same,normalized growth,"locus YHR027C, strain rpn1, active compounds read low",0.58 (active)
same,normalized growth,"locus YHR030C, strain SLT2, active compounds read low",0.508 (active)
same,normalized growth,"locus YHR079C, strain IRE1 (second series), active compounds read low",0.196 (active)
same,normalized growth,"locus YHR094C, strain hxt1, active compounds read low",0.529 (active)
same,normalized growth,"locus YHR129C, strain ARP1, active compounds read low",0.563 (active)
same,normalized growth,"locus YHR142W, strain chs7, active compounds read low",0.761 (active)
same,normalized growth,"locus YHR200W, strain rpn10, active compounds read low",0.513 (active)
same,normalized growth,"locus YIL066C, strain RNR3, active compounds read low",0.27 (active)
same,normalized growth,"locus YIL073C, strain SPO22, active compounds read low",0.134 (active)
same,normalized growth,"locus YIL125W, strain kgd1, active compounds read low",0.356 (active)
same,normalized growth,"locus YIR030C, strain dcg1, active compounds read low",0.383 (active)
same,normalized growth,"locus YJL092W, strain hpr5, active compounds read low",0.744 (active)
same,normalized growth,"locus YJL095W, strain BCK1 (second series), active compounds read low",0.669 (active)
same,normalized growth,"locus YJL095W, strain BCK1, active compounds read low",0.266 (active)
same,normalized growth,"locus YJL115W, strain asf1, active compounds read low",0.858 (active)
same,normalized growth,"locus YJL129C, strain trk1, active compounds read low",1.1
same,normalized growth,"locus YJL134W, strain LCB3, active compounds read low",0.643 (active)
same,normalized growth,"locus YJL154C, strain vps35, active compounds read low",0.485 (active)
same,normalized growth,"locus YJL164C, strain tpk1, active compounds read low",0.684 (active)
same,normalized growth,"locus YJL166W, strain qcr8, active compounds read low",0.59 (active)
same,normalized growth,"locus YJL168C, strain set2, active compounds read low",0.4 (active)
same,normalized growth,"locus YJL187C, strain SWE1 (second series), active compounds read low",0.326 (active)
same,normalized growth,"locus YJL187C, strain SWE1, active compounds read low",0.771 (active)
